SRC1 inh: inhibits human SRC1 coactivator; Q15788; HEK293 GAL4-SRC1 luciferase reporter, luminescence; inhibition, % at 3.6 µM; 360,000 compounds, 0.12% hits;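 active = inhibition above the campaign mean plus 3 SD, with each screening campaign given its own cutoff, cut at about 60% in these data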
SRC3 inh: inhibitors of human steroid receptor coactivator 3 (SRC3); AID 588352; Q9Y6Q9; 360,000 compounds, 0.17% hits; inhibition, % at 3.6 µM; HEK293 GAL4-SRC3 luciferase reporter, luminescence;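 active = inhibition above a per-campaign cutoff, the mean of all compounds plus 3 SD, cut at about 60% in these data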;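 also: higher means less SRC3-driven luciferase light from the GAL4 reporter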
SRC2 inh: human SRC2 (NCOA2) inhibition; inhibition, % at 9 µM; 370,000 compounds, 0.17% hits; HEK293 GAL4-SRC2 luciferase reporter, luminescence;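 active = inhibition above the mean inhibition of all tested compounds plus 3 SD, set per campaign, cut at about 52% in these data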
Gli-Sufu antag: antagonists of Gli-Sufu signaling. Sufu-KO-LIGHT fibroblasts, Gli luciferase reporter luminescence. inhibition, % at 5 µM. 340,000 compounds, 0.74% hits. AID 588413;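 active = inhibition above about 55%, limit read from the data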
LRH-1 inv ag: NR5A2 inverse agonism in reporter assay; inhibition, % at 3.6 µM; HEK293T StAR-luciferase reporter, LRH-1 transfected, 24 h; 360,000 compounds, 0.13% hits; O00482; AID 602396;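 active = inhibition above the mean inhibition of all tested compounds plus 3 SD, cut at about 73% in these data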
Gli-Sufu confirm: confirmation of Gli-SUFU pathway antagonists | shares compounds with Gli-Sufu antag | Sufu-KO-LIGHT cells, Gli luciferase reporter, luminescence | inhibition, % at 5 µM | 2,500 compounds, 40% hits;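 active = mean inhibition at 5 µM reaching about 45%, limit read from the data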
Gli cytotox: cytotoxic in Gli-SUFU antagonist counter-screen; AID 651994; cytotoxicity, % at 5 µM; shares compounds with Gli-Sufu antag; 2,500 compounds, 32% hits; Sufu-KO-LIGHT cells cytotoxicity, ATP luminescence;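 active = mean cytotoxicity at 5 µM above about 25%, limit read from the data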;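 also: cells exposed to compound overnight for roughly 16 to 18 hours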
Wnt3a counter: inhibits Wnt3a reporter, counter-screen for Gli-SUFU antagonists. AID 651995. shares compounds with Gli-Sufu antag. 2,500 compounds, 20% hits. inhibition, % at 6.25 µM. Wnt-LIGHT cells, Wnt3a-driven luciferase reporter, luminescence;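 active = mean inhibition above about 25%, limit read from the data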
Large screens that a line does not name were inactive (follow-up assays come after a bar, where shown). Most compounds without a hit are left out; they make up all but 0.83% or so of the library.

CCCC(C)C(=O)Nc1nc(C)c(-c2csc(Nc3ccc(Cl)cc3)n2)s1 (stereo not drawn)	none | Gli-Sufu confirm 59.9 | Gli cytotox inactive | Wnt3a counter inactive
O=C(Cn1c(NCCO)nc2ccccc21)Nc1cccc(S(=O)(=O)N2CCCC2)c1	none
Cc1ccccc1CN1CCCCC(NC(=O)Cc2cccs2)C1=O (stereo not drawn)	none (no result: SRC1 inh, SRC3 inh, Gli-Sufu antag, LRH-1 inv ag)
CCOC(=O)C1(CCOc2ccccc2)CCN(Cc2cc(OC)c3c(c2)OCO3)CC1	none | Gli-Sufu confirm inactive | Gli cytotox inactive | Wnt3a counter inactive
Cn1c(=NC(=O)CS(=O)(=O)c2ccccc2)sc2ccccc21	none
CCC(CO)Oc1cc(NCc2ccc(C(C)(C)C)cc2)c2ncn(C(C)C)c2c1 (stereo not drawn)	Gli-Sufu antag 58 | Gli-Sufu confirm 48 | Gli cytotox inactive | Wnt3a counter 30
CN1CCN(/N=C/c2nc(-c3ccccc3)n3ccccc23)CC1	none | Gli-Sufu confirm inactive | Gli cytotox inactive | Wnt3a counter inactive
Cc1c(N)cc(C(=O)N2CCOCC2)cc1[N+](=O)[O-]	Gli-Sufu antag 93 | Gli-Sufu confirm inactive | Gli cytotox inactive | Wnt3a counter inactive
COc1ccc(N2CCN(C(C)C(=O)N3CC(C)OC(C)C3)CC2)cc1 (stereo not drawn)	none | Gli-Sufu confirm inactive | Gli cytotox inactive | Wnt3a counter inactive
CN1/C(=C\C(=S)NC(=O)c2cccc(Br)c2)C(C)(C)c2ccccc21	Gli-Sufu antag 72.3 | Gli-Sufu confirm 56.0 | Gli cytotox inactive | Wnt3a counter inactive
Cn1c(SCCc2ccccc2)nnc1-c1ccco1	none (no result: SRC1 inh, SRC3 inh, Gli-Sufu antag, LRH-1 inv ag)
COC(=O)[C@@]12CCCCC3=C1N(CCC3)C(=O)[C@H]2CC(=O)NCCCCc1ccccc1	none (no result: SRC1 inh, SRC3 inh, Gli-Sufu antag, LRH-1 inv ag)
COC1CC(C)C(OC)c2cc(O)cc(c2O)NC(=O)C(C)=CC=CC(C)C(OC(N)=O)C(C)=CC(C)C1OC (stereo not drawn)	none
CCOC(=O)Cn1c(COc2ccccc2OC)[n+](C)c2ccccc21	none | Gli-Sufu confirm inactive | Gli cytotox inactive | Wnt3a counter inactive
CCN(CC)S(=O)(=O)c1ccc(C)c(NC(=S)N2CCN(C/C=C/c3ccccc3)CC2)c1	Gli-Sufu antag 66 | Gli-Sufu confirm inactive | Gli cytotox 31 | Wnt3a counter inactive
COc1ccc(-n2c(=O)/c(=C\c3cccs3)s/c2=C(/C#N)C(=O)N2CCN(C)CC2)cc1	Gli-Sufu antag 57 | Gli-Sufu confirm inactive | Gli cytotox inactive | Wnt3a counter inactive
O=C(CSc1nnc(-c2cnccn2)n1-c1ccccc1)c1ccccc1Br	none (no result: SRC1 inh, SRC3 inh, Gli-Sufu antag, LRH-1 inv ag)
CCN(CC)c1ccc(/C=N/NC(=S)NC)c(O)c1	Gli-Sufu antag 84 | Gli-Sufu confirm inactive | Gli cytotox inactive | Wnt3a counter inactive
CC(=O)OC12CCCN(C1)/C(=C/c1cccnc1)C2 (stereo not drawn)	none (no result: SRC1 inh, SRC3 inh, Gli-Sufu antag, LRH-1 inv ag)
CN(C)Cc1c(C(=O)N/N=C/c2ccccc2OCc2c(F)cccc2Cl)nnn1-c1nonc1N	none
Cc1cc(=O)oc2cc(OCC3CC(c4ccc(N(C)C)cc4)=NO3)ccc12 (stereo not drawn)	Gli-Sufu antag 99 | Gli-Sufu confirm inactive | Gli cytotox inactive | Wnt3a counter inactive
CS(=O)(=O)N[C@@H]1C[C@@H]2O[C@H](CO)CC[C@@H]2O[C@@H]1CCc1ccc(-c2ccccc2F)cc1	none (no result: SRC1 inh, SRC3 inh, Gli-Sufu antag, LRH-1 inv ag)
CCCCn1c(=O)[nH]c(=O)c2c1nc(CN(C)Cc1cccc(OC)c1OC)n2CCC	Gli-Sufu antag 63 | Gli-Sufu confirm inactive | Gli cytotox inactive | Wnt3a counter inactive
O=C(NCc1ccc(Cl)cc1Cl)C1CCN(S(=O)(=O)c2ccc3c(c2)OCCCO3)CC1	Gli-Sufu antag 63 | Gli-Sufu confirm inactive | Gli cytotox inactive | Wnt3a counter inactive
COCCNC(=O)CCn1nc(-c2ccc(Cl)cc2)c2ccccc2c1=O	none (no result: SRC2 inh) | Gli-Sufu confirm inactive | Gli cytotox inactive | Wnt3a counter inactive
OC(CN1CCCCCC1)CN(c1ccccc1)c1ccccc1 (stereo not drawn)	none | Gli-Sufu confirm inactive | Gli cytotox inactive | Wnt3a counter inactive
Cc1cc(C)n2c(SCCC(C)C)nnc2n1	Gli-Sufu antag 63 | Gli-Sufu confirm inactive | Gli cytotox inactive | Wnt3a counter inactive
COc1cc(OC)c(NS(=O)(=O)c2ccc(Cl)c(C(=O)OC(C)C(=O)N3CCCC3)c2)cc1Cl (stereo not drawn)	none | Gli-Sufu confirm inactive | Gli cytotox inactive | Wnt3a counter inactive
NCCc1nnc(SCc2ccc(F)cc2)o1	Gli-Sufu antag 67.9 | Gli-Sufu confirm inactive | Gli cytotox inactive | Wnt3a counter inactive
CCOC(=O)[C@]12CCCC=C1N(CCCOC)C(=O)[C@@H]2CC(=O)NCc1cccc(C(F)(F)F)c1	none (no result: SRC1 inh, SRC3 inh, Gli-Sufu antag, LRH-1 inv ag)
CCN1CCN(C(=O)c2cc(COc3ccc4ncccc4c3)on2)CC1	none
CCOc1ccccc1/C=N/NC(=O)c1c(C)nc2ccc(Br)cn12	none
COc1ccc(S[C@]2(C(=O)N(C)C)CC(=O)N(c3ccccc3)[C@@H]2c2ccc(OC)cc2)cc1	none (no result: SRC1 inh, SRC3 inh, Gli-Sufu antag, LRH-1 inv ag)
O=C(CN1CCOc2ccccc21)N1CCN(c2cccc(Cl)c2)CC1	Gli-Sufu antag 61 | Gli-Sufu confirm inactive | Gli cytotox inactive | Wnt3a counter inactive
O=C(C[n+]1ccccc1)c1ccc(-c2ccccc2)cc1	none
COC(=O)[C@]12C[C@H](CC(=O)N3CCSCC3)C(=O)N(Cc3cccc4ccccc34)C1=C[C@H](C1CCCC1)O[C@@H]2C	none (no result: SRC1 inh, SRC3 inh, Gli-Sufu antag, LRH-1 inv ag)
COC(=O)C[C@H]1CC[C@H]2[C@H](COc3ccc(NC(=O)C4CCOCC4)cc3C(=O)N2C)O1	none (no result: SRC1 inh, SRC3 inh, Gli-Sufu antag, LRH-1 inv ag)
Cc1c(C(=O)N2CCN(Cc3ccccc3)CC2)oc2c1C(=O)CC(C)(C)C2	none | Gli-Sufu confirm inactive | Gli cytotox inactive | Wnt3a counter inactive
CCOc1ccc(N(CC(=O)Nc2ccccc2OCC)S(=O)(=O)c2c(C)noc2C)cc1	none | Gli-Sufu confirm 63 | Gli cytotox 52 | Wnt3a counter 47
CCC1CCCCN1S(=O)(=O)c1ccc(NC(=O)c2ccncc2)cc1 (stereo not drawn)	Gli-Sufu antag 58 | Gli-Sufu confirm inactive | Gli cytotox 41 | Wnt3a counter inactive
O=C(CSc1nnc(-c2ccccc2)n1-c1ccc(Cl)cc1)NN=Cc1c[nH]c2ccccc12	none (no result: SRC1 inh, SRC3 inh, Gli-Sufu antag, LRH-1 inv ag)
CCOc1cc(C(=O)OCc2cccc(OC)c2OC)ccc1OCC(=O)N1CCOCC1	Gli-Sufu antag 71 | Gli-Sufu confirm inactive | Gli cytotox inactive | Wnt3a counter inactive
COc1ccc2c(c1)c(C)cc[n+]2Cc1ccccc1	Gli-Sufu antag 65 | Gli-Sufu confirm 67 | Gli cytotox inactive | Wnt3a counter inactive
CCOC(=O)N1CCN(C(=O)CS(=O)(=O)Cc2nc(-c3ccccc3F)oc2C)CC1	Gli-Sufu antag 57 | Gli-Sufu confirm inactive | Gli cytotox 28 | Wnt3a counter inactive

Screens deposited in PubChem BioAssay by several laboratories.
